The source made the active and inactive calls. Unless noted, how the calls were made is not given here.

This is an account of results in PubChem BioAssay.

One assay can be described thus: Pseudomonas biofilm growth suppression – PAO1 strain, BacTiter-Glo luminescence, LB-PBS, primary screen (AID 1144). As to conditions: P. aeruginosa PAO1 biofilm, 12 h, higher = more signal.
Regarding `O=C1c2ccccc2[C@](Cc2ccccc2I)(C(=O)O)[C@H](c2ccc(CO)cc2)N1Cc1ccccc1C(F)(F)F`, the z-score was -0.99 (inactive).
On the same count and under the same terms, to `COc1ccc(C#Cc2ccc3c(c2)[C@]2(C(=O)N3)[C@H](C(=O)N3CCN(c4ncccn4)CC3)[C@H]3C(=O)O[C@H](c4ccccc4)[C@H](c4ccccc4)N3[C@@H]2c2ccc(O)cc2)cc1` belongs -0.747 (inactive); to `Oc1ccc2cc[n+](Cc3cccc(OC(F)(F)F)c3)cc2c1`, -0.452 (inactive).
Still for that read-out and setting: to `O=C1[C@H]2C=C(Br)[C@H](C[C@@H]2OCCOCCO)[C@@]12CO2` belongs 0.199 (inactive).
Still for that read-out and setting: to `CC(c1ccccc1)C(O)C1C=CC2C(=O)N(Cc3ccccc3)C(=O)C2N1n1cnnc1` (stereo not drawn) belongs 0.144 (inactive); to `COCCCNC(=O)[C@@]1(C)c2ccccc2C(=O)N(Cc2ccccc2)[C@H]1c1ccc(CO)cc1`, -0.453 (inactive); to `NC(=O)NCC#Cc1ccc2c(c1)[C@]1(C(=O)N2)[C@H](c2ccc(O)cc2)N2[C@H](c3ccccc3)[C@H](c3ccccc3)OC(=O)[C@H]2[C@@H]1C(=O)N1CCN(c2ncccn2)CC1`, 0.185 (inactive).
Take `C=C[C@H](C)[C@H](OC(=O)Nc1ccc(OC)cc1)c1ccc(O)c2ccccc12`: the z-score is -0.156 (inactive).
Same read-out and setting: to `COCC1C2CC[C@H]3C(OCc4ccc(F)cc4C(F)(F)F)OC[C@]4(C)[C@H]3C2=C(CN4C(=O)OC(C)(C)C)[C@H](C)C1COC` (stereo partly drawn) belongs 0.338 (inactive).
On the same count and under the same terms, to `C=CCN1C(=O)[C@]2(Cc3ccccc31)N=C(c1ccc(OCCCO)cc1)O[C@@H]2c1ccccc1` belongs -0.324 (inactive); to `[N-]=[N+]=NCc1ccccc1[C@@H]1OC(c2ccc(OCCCO)cc2)=N[C@]1(Cc1ccccc1)C(=O)O`, -0.608 (inactive); to `O=C(NCCN1CCOCC1)[C@@H]1c2ccccc2C(=O)N(Cc2cc(F)cc(C(F)(F)F)c2)[C@H]1c1ccc(CO)cc1`, 0.153 (inactive).
As for `O=c1cccc(-c2ccccc2)o1`, the z-score was 1.55 (inactive).
Same read-out and setting: to `O=C1O[C@@H](c2ccccc2)[C@@H](c2ccccc2)N2[C@@H](c3ccc(O)cc3)[C@]3(C(=O)Nc4ccccc43)[C@@H](C(=O)N3CCCCCCC3)[C@H]12` belongs -0.279 (inactive).
On to `Cc1ccccc1/C=C/C=O`, for which the z-score is -0.242 (inactive).
Same read-out and setting: to `COc1ccc([Si](C)(C)[C@H]2[C@H](CC(=O)N3Cc4ccccc4C[C@H]3CO)O[C@@]3(C(=O)N(Cc4cccc(I)c4)c4ccccc43)[C@@H]2C)cc1` belongs -0.194 (inactive); to `C=C(/C(=C/C[C@@H](OC(C)=O)c1ccc(CO)o1)c1cnc2ccccc2c1)C(C)C`, -0.171 (inactive).
On the same count and under the same terms, to `[N-]=[N+]=NCc1ccccc1[C@@H]1OC(c2ccc(OCCCO)cc2)=N[C@]1(Cc1ccccc1N=[N+]=[N-])C(N)=O` belongs -0.089 (inactive).
Same read-out and setting: to `C=CCOC(=O)[C@H]1[C@@H]2C(=O)O[C@@H](c3ccccc3)[C@@H](c3ccccc3)N2[C@@H](c2ccc(OCCOC(=O)[C@H]3C[C@H]4C(=O)N[C@@H](CCCC[N+](C)(C)C)C(=O)N4[C@H]3c3ccc(O)cc3)cc2)[C@]12C(=O)Nc1ccccc12` belongs -0.968 (inactive).
As for `CC1CC/C=C\[C@H]2OC34C=CCN(Cn5nnc6ccccc65)C(=O)[C@H]3N(CCCO)C(=O)[C@@H]4C2C(=O)O1` (stereo partly drawn), the z-score was -0.281 (inactive).
For the molecule `Cc1cc(C)c(C(O)C2C=CC3C(=O)NC(=O)C3N2Nc2ccccn2)c(C)c1` (stereo not drawn), the z-score was -0.644 (inactive).
Still for that read-out and setting: to `C=C[C@@H](C)[C@@H](OC(=O)Nc1ccc(OC)cc1)c1ccc(O)c2ccccc12` belongs -0.901 (inactive); to `[N-]=[N+]=NCc1ccccc1[C@H]1OC(c2ccc(OCCCO)cc2)=N[C@@]1(Cc1ccccc1)C(=O)NCC(O)CO` (stereo partly drawn), -0.737 (inactive); to `C=CC[C@]1(C(=O)O)N=C(c2ccc(OCCCO)cc2)O[C@H]1c1ccccc1CN=[N+]=[N-]`, 0.874 (inactive).
As to `NC(=O)[C@@]1(CCS(=O)(=O)c2ccccc2)N=C(c2ccc(OCCCO)cc2)O[C@H]1c1ccccc1`, the z-score was 0.814 (inactive).
Still for that read-out and setting: to `C=C(CCCC)/C(=C/C[C@H](OC(C)=O)c1ccc(CO)o1)c1cc(C(=O)OC)ccc1OC` belongs -0.193 (inactive).
As for `O=C1O[C@@H](c2ccccc2)[C@@H](c2ccccc2)N2[C@@H](c3ccc(O)cc3)[C@]3(C(=O)Nc4ccccc43)[C@@H](C(=O)NC[C@H](O)c3ccccc3)[C@H]12`, the z-score is 0.184 (inactive).

A further assay in a line: basal CRE-LacZ reporter activity in PC12 – cell-based, unstimulated, primary screen (AID 1145). As to conditions: no forskolin, luminescence, 4.5 h, higher = more signal, called active from +8 up or from −8 down.
For `O=C1O[C@H](c2ccccc2)[C@H](c2ccccc2)N2[C@H]1[C@@H](C(=O)NC[C@H](O)c1ccccc1)[C@]1(C(=O)Nc3ccc(C#CC4(O)CCCCCC4)cc31)[C@H]2c1ccccc1OCCO`, the z-score is -0.325 (inactive).
Still for that read-out and setting: to `O=C1OCCC=C[C@H]2OC34C=CCN(c5ccc6ccccc6c5)C(=O)[C@H]3N(CCCCCCO)C(=O)[C@@H]4C12` (stereo partly drawn) belongs 0.0605 (inactive); to `COC(=O)C(CC#Cc1ccc2c(c1)[C@]1(C(=O)N2)[C@H](C(=O)N2CCCCCCC2)[C@H]2C(=O)O[C@H](c3ccccc3)[C@H](c3ccccc3)N2[C@@H]1c1ccccc1OCCO)C(=O)OC`, -0.141 (inactive).
Same read-out and setting: to `[N-]=[N+]=Nc1ccccc1[C@@H]1OC(c2ccc(OCCCO)cc2)=N[C@]1(CCS(=O)(=O)c1ccccc1)C(=O)N1CCCCC1` belongs 1.43 (inactive).
The same measure, in the same setting: to `CCOC(=O)C[C@H]1[C@H](OC(=O)c2cc3ccccc3oc2=O)[C@@H](NC(=O)c2ccc3ccccc3c2)c2cc(OCCCO)ccc2N1C(=O)c1ccccc1` belongs 9.27 (active); to `COCCOC(=O)N1C(=O)[C@@]2(c3cc(C#CCCO)ccc31)[C@H](c1ccc(O)cc1)N1[C@H](c3ccccc3)[C@H](c3ccccc3)OC(=O)[C@H]1[C@@H]2C(=O)N1CCCCCCC1`, 0.568 (inactive); to `O=[N+]([O-])c1ccc(C[n+]2ccc(CCCO)cc2)o1`, 0.0026 (inactive).
As to `COCCn1c(C(=O)N2CCCC2)cc2c1C[C@H]1CN(C(=O)c3ccccc3)[C@@](Cc3ccc(OC)cc3)(C(=O)OC)[C@@H]21`, the z-score was -0.751 (inactive).
The same measure, in the same setting: to `O=C1c2ccccc2[C@](Cc2ccccc2I)(C(=O)O)[C@H](c2ccc(CO)cc2)N1Cc1ccccc1C(F)(F)F` belongs -0.295 (inactive); to `COc1ccc(C#Cc2ccc3c(c2)[C@]2(C(=O)N3)[C@H](C(=O)N3CCN(c4ncccn4)CC3)[C@H]3C(=O)O[C@H](c4ccccc4)[C@H](c4ccccc4)N3[C@@H]2c2ccc(O)cc2)cc1`, 0.775 (inactive); to `Oc1ccc2cc[n+](Cc3cccc(OC(F)(F)F)c3)cc2c1`, -0.0243 (inactive).
The same measure, in the same setting: to `O=C1[C@H]2C=C(Br)[C@H](C[C@@H]2OCCOCCO)[C@@]12CO2` belongs -1.23 (inactive); to `CC(c1ccccc1)C(O)C1C=CC2C(=O)N(Cc3ccccc3)C(=O)C2N1n1cnnc1` (stereo not drawn), -0.172 (inactive).
Same read-out and setting: to `COCCCNC(=O)[C@@]1(C)c2ccccc2C(=O)N(Cc2ccccc2)[C@H]1c1ccc(CO)cc1` belongs -0.295 (inactive).
In the case of `NC(=O)NCC#Cc1ccc2c(c1)[C@]1(C(=O)N2)[C@H](c2ccc(O)cc2)N2[C@H](c3ccccc3)[C@H](c3ccccc3)OC(=O)[C@H]2[C@@H]1C(=O)N1CCN(c2ncccn2)CC1`, the z-score was 1.21 (inactive).
Same read-out and setting: to `C=C[C@H](C)[C@H](OC(=O)Nc1ccc(OC)cc1)c1ccc(O)c2ccccc12` belongs 0.236 (inactive).
On the same count and under the same terms, to `COCC1C2CC[C@H]3C(OCc4ccc(F)cc4C(F)(F)F)OC[C@]4(C)[C@H]3C2=C(CN4C(=O)OC(C)(C)C)[C@H](C)C1COC` (stereo partly drawn) belongs 0.0007 (inactive).
In the case of `C=CCN1C(=O)[C@]2(Cc3ccccc31)N=C(c1ccc(OCCCO)cc1)O[C@@H]2c1ccccc1`, the z-score was -0.146 (inactive).
For `[N-]=[N+]=NCc1ccccc1[C@@H]1OC(c2ccc(OCCCO)cc2)=N[C@]1(Cc1ccccc1)C(=O)O`, the z-score is 1.19 (inactive).
The same measure, in the same setting: to `O=C(NCCN1CCOCC1)[C@@H]1c2ccccc2C(=O)N(Cc2cc(F)cc(C(F)(F)F)c2)[C@H]1c1ccc(CO)cc1` belongs 0.378 (inactive).
Still for that read-out and setting: to `O=c1cccc(-c2ccccc2)o1` belongs -0.723 (inactive).
Still for that read-out and setting: to `O=C1O[C@@H](c2ccccc2)[C@@H](c2ccccc2)N2[C@@H](c3ccc(O)cc3)[C@]3(C(=O)Nc4ccccc43)[C@@H](C(=O)N3CCCCCCC3)[C@H]12` belongs 0.0384 (inactive); to `Cc1ccccc1/C=C/C=O`, -0.204 (inactive); to `COc1ccc([Si](C)(C)[C@H]2[C@H](CC(=O)N3Cc4ccccc4C[C@H]3CO)O[C@@]3(C(=O)N(Cc4cccc(I)c4)c4ccccc43)[C@@H]2C)cc1`, 5.99 (inactive).
For the molecule `C=C(/C(=C/C[C@@H](OC(C)=O)c1ccc(CO)o1)c1cnc2ccccc2c1)C(C)C`, the z-score is 0.159 (inactive).
Same read-out and setting: to `[N-]=[N+]=NCc1ccccc1[C@@H]1OC(c2ccc(OCCCO)cc2)=N[C@]1(Cc1ccccc1N=[N+]=[N-])C(N)=O` belongs -0.128 (inactive); to `C=CCOC(=O)[C@H]1[C@@H]2C(=O)O[C@@H](c3ccccc3)[C@@H](c3ccccc3)N2[C@@H](c2ccc(OCCOC(=O)[C@H]3C[C@H]4C(=O)N[C@@H](CCCC[N+](C)(C)C)C(=O)N4[C@H]3c3ccc(O)cc3)cc2)[C@]12C(=O)Nc1ccccc12`, -1.62 (inactive).
The same measure, in the same setting: to `CC1CC/C=C\[C@H]2OC34C=CCN(Cn5nnc6ccccc65)C(=O)[C@H]3N(CCCO)C(=O)[C@@H]4C2C(=O)O1` (stereo partly drawn) belongs -0.212 (inactive).
`Cc1cc(C)c(C(O)C2C=CC3C(=O)NC(=O)C3N2Nc2ccccn2)c(C)c1` (stereo not drawn): the z-score was -0.14 (inactive).
The same measure, in the same setting: to `C=C[C@@H](C)[C@@H](OC(=O)Nc1ccc(OC)cc1)c1ccc(O)c2ccccc12` belongs 0.758 (inactive); to `[N-]=[N+]=NCc1ccccc1[C@H]1OC(c2ccc(OCCCO)cc2)=N[C@@]1(Cc1ccccc1)C(=O)NCC(O)CO` (stereo partly drawn), 0.96 (inactive).
